The panel holds about 83,000 compounds, 20% with a hit somewhere; the sample as a whole holds those more often.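 Note: values are percent growth. 100 is the growth of untreated cells, values between 100 and 0 indicate rising inhibition; between -100 and 0 indicates cell death.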 Unmarked numbers belong to inactive results. Activity calls are given as the source filed them. Rule for the calls: active = growth percent below 10; inactive = the rest.
What was measured:
Assay in all cases: NCI-60 one-dose screen, 48 h (100 = growth as untreated, 0 = no growth, -100 = all killed)
Details in all cases: 10 µM unless noted
[1] = tested on: DU-145 prostate
[2] = tested on: K-562 leukemia
[3] = tested on: MALME-3M melanoma
[4] = tested on: MDA-MB-231 breast
[5] = tested on: RXF 393 renal
[6] = tested on: SF-268 CNS
[7] = tested on: SF-295 CNS
[8] = tested on: SF-539 CNS
[9] = tested on: UACC-257 melanoma
[10] = tested on: M14 melanoma

C=C1CC[C@@H]2[C@](C)(COC(C)=O)[C@H](OC(C)=O)CC[C@@]2(C)[C@@H]1C/C=C1/C(=O)OC[C@H]1OC(C)=O
growth [1]: 50.9% | growth [2]: 11.1% | growth [3]: 77.7% | growth [4]: 95.8% | growth [5]: -7.35% (active) | growth [6]: 87.1% | growth [7]: 95% | growth [8]: 8.54% (active) | growth [9]: 66.5% | growth [10]: 35.4%

O=C(Cn1ccnc1)Nc1ccc(-c2nc3ccccc3s2)cc1
growth [1]: 81.1% | growth [2]: 39.6% | growth [3]: 81.8% | growth [4]: 80.1% | growth [5]: 102% | growth [6]: 81.1% | growth [7]: 65.5% | growth [8]: 81.3% | growth [9]: 67.6% | growth [10]: 94.4%

O=C(NOCCO)c1ccc2cncn2c1Nc1ccc(I)cc1F
growth [1]: 64.6% | growth [2]: 38.2% | growth [3]: 1.32% (active) | growth [4]: 31.6% | growth [5]: -6.5% (active) | growth [6]: 74.5% | growth [7]: 91.9% | growth [8]: 66.2% | growth [9]: -20.7% (active) | growth [10]: 5.3% (active)

COc1ccc(C(=O)N2c3ccccc3Sc3ccccc32)c(F)c1
growth [1]: 5.05% (active) | growth [2]: 12.7% | growth [3]: 46.6% | growth [4]: 52.5% | growth [5]: -23.1% (active) | growth [6]: 53.1% | growth [7]: 8.85% (active) | growth [8]: -15.8% (active) | growth [9]: 67.1% | growth [10]: 2.04% (active)

Brc1ccc([I+]c2ccc(Br)cc2)cc1
growth [1]: 52.6% | growth [2]: 9.03% (active) | growth [3]: 35.7% | growth [4]: 15.1% | growth [5]: 40.6% | growth [6]: -56.7% (active) | growth [7]: 27.5% | growth [8]: 27.3% | growth [9]: 27% | growth [10]: 10.3%

CC[C@H](Nc1ncnc2nc[nH]c12)c1nc2cccc(F)c2c(=O)n1-c1ccccc1
growth [1]: 62.4% | growth [2]: 83.6% | growth [3]: 88.9% | growth [4]: 89.1% | growth [5]: 2.02% (active) | growth [6]: 71% | growth [7]: 57.9% | growth [8]: 102% | growth [9]: 39.9% | growth [10]: 85.3%

Cc1csc(-c2nnc(Nc3ccc(Oc4ncccc4-c4ccnc(N)n4)cc3)c3ccccc23)c1
growth [1]: 55.8% | growth [2]: 40% | growth [3]: 18.6% | growth [4]: 37.7% | growth [5]: 8.98% (active) | growth [6]: 58.3% | growth [7]: 60.2% | growth [8]: 41.1% | growth [9]: 20.8% | growth [10]: 15.4%

COC(=O)[C@H](Cc1ccc(O)cc1)NC(=O)[C@@H](OC)[C@@H]1Cc2cc3cc(OC4CC(OC5CC(O)C(O)C(C)O5)C(O)C(C)O4)c(C)c(O)c3c(O)c2C(=O)[C@H]1OC1CC(OC2CC(OC3CC(C)(O)C(O)C(C)O3)C(O)C(C)O2)C(O)C(C)O1 (stereo not given in full)
growth [1]: 15.8% | growth [2]: 7.28% (active) | growth [3]: -43% (active) | growth [4]: 19.5% | growth [5]: -71.5% (active) | growth [6]: 20.7% | growth [7]: 7.09% (active) | growth [8]: -27.1% (active) | growth [9]: 2.42% (active) | growth [10]: -20.2% (active)

Cc1ccc(C(=O)Nc2ccc(CN3CCN(C)CC3)c(C(F)(F)F)c2)cc1C#Cc1cnc2cccnn12
growth [1]: -99.7% (active) | growth [2]: -64.9% (active) | growth [3]: -85.5% (active) | growth [4]: -85% (active) | growth [5]: -95.1% (active) | growth [6]: -96.4% (active) | growth [7]: -95.7% (active) | growth [8]: -97.2% (active) | growth [9]: -88.3% (active) | growth [10]: -88.8% (active)

O=C(Cn1cncn1)Nc1ccc(-c2nc3ccccc3s2)cc1
growth [1]: 94.5% | growth [2]: 85.8% | growth [3]: 100% | growth [4]: 96.5% | growth [5]: 125% | growth [6]: 97.1% | growth [7]: 91.9% | growth [8]: 108% | growth [9]: 102% | growth [10]: 111%

C#Cc1cccc(Nc2ncnc3cc(OC)c(OCCCCCCC(=O)NO)cc23)c1
growth [1]: 0.81% (active) | growth [2]: 5.48% (active) | growth [3]: 2.19% (active) | growth [4]: -16.8% (active) | growth [5]: -49.5% (active) | growth [6]: -3.98% (active) | growth [7]: -53.6% (active) | growth [8]: -1.18% (active) | growth [9]: -47.3% (active) | growth [10]: 2.66% (active)

COc1cccc(NC(=O)Nc2ccc(Nc3ncnc4sc5c(c34)CCN(C(=O)CCl)C5)cc2)c1
growth [1]: 118% | growth [2]: 91.3% | growth [3]: 116% | growth [4]: 92.7% | growth [5]: 99.1% | growth [6]: 91.3% | growth [7]: 98.1% | growth [8]: 106% | growth [9]: 93.4% | growth [10]: 101%

O=C(O)C1(Cc2cccc(Nc3nccs3)n2)CCC(Oc2cccc(Cl)c2F)CC1 (stereo not given)
growth [1]: 70.2% | growth [2]: 33.9% | growth [3]: 77.5% | growth [4]: 77.5% | growth [5]: 82.1% | growth [6]: 61.6% | growth [7]: 71.5% | growth [8]: 89.2% | growth [9]: 49.6% | growth [10]: 58%

Cc1cc2c(F)c(Oc3ncnn4cc(OC[C@@H](C)OC(=O)[C@H](C)N)c(C)c34)ccc2[nH]1
growth [1]: 66.5% | growth [2]: 41.5% | growth [3]: 11.4% | growth [4]: 39.8% | growth [5]: 43.8% | growth [6]: 74.7% | growth [7]: 77.6% | growth [8]: 73.5% | growth [9]: -15.9% (active) | growth [10]: 16.3%

CN[C@@H]1C[C@H]2O[C@@](C)([C@@H]1OC)n1c3ccccc3c3c4c(c5c6ccccc6n2c5c31)C(=O)N[C@H]4O
growth [1]: 3.62% (active) | growth [2]: -15.6% (active) | growth [3]: -81.2% (active) | growth [4]: -48.5% (active) | growth [5]: -94.3% (active) | growth [6]: -66.5% (active) | growth [7]: -75.8% (active) | growth [8]: -88.4% (active) | growth [9]: -88.4% (active) | growth [10]: -56.6% (active)

CNC(=O)c1cnc(C)nc1-c1cc(C(C)(C)C)c(O)c(C(C)(C)C)c1
growth [1]: 99.8% | growth [2]: 90.4% | growth [3]: 87.5% | growth [4]: 87.5% | growth [5]: 111% | growth [6]: 98% | growth [7]: 88.5% | growth [8]: 91.9% | growth [9]: 100% | growth [10]: 94.1%

O=C1NC(=O)/C(=C/c2ccc3nccc(-c4ccncc4)c3c2)S1
growth [1]: 2.86% (active) | growth [2]: 5.97% (active) | growth [3]: -42.7% (active) | growth [4]: -13.3% (active) | growth [5]: -74.2% (active) | growth [6]: -11.5% (active) | growth [7]: -48.2% (active) | growth [8]: -61.5% (active) | growth [9]: -33.5% (active) | growth [10]: -45.5% (active)

Cn1nccc1Nc1nccc(-c2ccn([C@H](CO)c3ccc(Cl)c(F)c3)c(=O)c2)n1
growth [1]: 93.5% | growth [2]: 84.2% | growth [3]: 0.796% (active) | growth [4]: 90.8% | growth [5]: 108% | growth [6]: 96.4% | growth [7]: 98.3% | growth [8]: 104% | growth [9]: 1.1% (active) | growth [10]: 24.3%

CCn1cc(-c2ccnc3[nH]c(-c4cccc(CN(C)C)c4)cc23)c(-c2ccc(NC(=O)N(C)C)cc2)n1
growth [1]: 40.2% | growth [2]: 1.59% (active) | growth [3]: 46.9% | growth [4]: 14% | growth [5]: -24.8% (active) | growth [6]: 33.5% | growth [7]: 16.1% | growth [8]: 5.58% (active) | growth [9]: 40.8% | growth [10]: 21.4%

CN1CCN(CC(=O)Nc2ccc(-c3nc4ccccc4s3)cc2)CC1
growth [1]: 85.2% | growth [2]: 41.8% | growth [3]: 98.3% | growth [4]: 59.8% | growth [5]: 54.3% | growth [6]: 83% | growth [7]: 91.1% | growth [8]: -31.9% (active) | growth [9]: 105% | growth [10]: 67.6%

CC(C)CC(=O)Nc1n[nH]c2c1CN(C(=O)C1CCN(C)CC1)C2(C)C
growth [1]: 15.2% | growth [2]: 11.1% | growth [3]: 34.9% | growth [4]: 8.95% (active) | growth [5]: -37.2% (active) | growth [6]: 12.1% | growth [7]: 41.6% | growth [8]: -22.3% (active) | growth [9]: 15.5% | growth [10]: 22.2%

CO[C@@H](C(=O)N1Cc2[nH]nc(NC(=O)c3ccc(N4CCN(C)CC4)cc3)c2C1)c1ccccc1
growth [1]: 17.6% | growth [2]: 6.59% (active) | growth [3]: 48.6% | growth [4]: 9.92% (active) | growth [5]: -36.4% (active) | growth [6]: 1.17% (active) | growth [7]: 31.7% | growth [8]: -4.34% (active) | growth [9]: 14.2% | growth [10]: 35.8%

CCCCCCCC12Cc3ccccc3C1=Nc1c(c3ccccc3n1C)C2=O (stereo not given)
growth [1]: 120% | growth [2]: 85.9% | growth [3]: 95.2% | growth [4]: 82.4% | growth [5]: 104% | growth [6]: 100% | growth [7]: 97.4% | growth [8]: 111% | growth [9]: 82.3% | growth [10]: 95.3%

CO[C@H]1C[C@@H]2CC[C@@H](C)[C@@](O)(O2)C(=O)C(=O)N2CCCC[C@H]2C(=O)O[C@H]([C@H](C)C[C@@H]2CC[C@@H](O)[C@H](OC)C2)CC(=O)[C@H](C)/C=C(\C)[C@@H](O)[C@@H](OC)C(=O)[C@H](C)C[C@H](C)\C=C/C=C/C=C/1C
growth [1]: 42.1% | growth [2]: 24.4% | growth [3]: 35.1% | growth [4]: 49.6% | growth [5]: -4.23% (active) | growth [6]: 39.3% | growth [7]: 22.4% | growth [8]: 27.4% | growth [9]: 53% | growth [10]: 50.3%
